The list is not random: actives were taken first. Their share in the collection is about 2.4%.
CHO-K1 Ca ag = counter-screen for M1 agonists: effect in parental CHO-K1 cells | Fluo-8 calcium fluorescence; scaled to maximal ATP response, vehicle zero | activation, % at 3 µM | 360,000 compounds, 0.48% hits | AID 602248, 2012; in the data active = activation above about 15%;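 also: untransfected CHO-K1 host cells lacking M1 receptor as counterscreen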
CHRM1 antagonist = human M1 muscarinic receptor antagonists, primary screen, CHO-K1 cells, Fluo-8 calcium fluorescence, 1536-well; Muscarinic acetylcholine receptor M1 (Homo sapiens), P11229; CHO-K1 hM1, ACh EC80 antagonist; inhibition, % at 3 µM; 360,000 compounds, 1.3% hits; AID 588852, 2011;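 active = percent inhibition above its own plate's cutoff, namely the mean of that plate's compound wells plus 3 SD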;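 also: peak over basal fluorescence ratio during 140 s after agonist addition; 0% = ACh EC80 plus DMSO and 100% = DMSO alone without agonist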
Target sequence (P11229 whole entry, looked up): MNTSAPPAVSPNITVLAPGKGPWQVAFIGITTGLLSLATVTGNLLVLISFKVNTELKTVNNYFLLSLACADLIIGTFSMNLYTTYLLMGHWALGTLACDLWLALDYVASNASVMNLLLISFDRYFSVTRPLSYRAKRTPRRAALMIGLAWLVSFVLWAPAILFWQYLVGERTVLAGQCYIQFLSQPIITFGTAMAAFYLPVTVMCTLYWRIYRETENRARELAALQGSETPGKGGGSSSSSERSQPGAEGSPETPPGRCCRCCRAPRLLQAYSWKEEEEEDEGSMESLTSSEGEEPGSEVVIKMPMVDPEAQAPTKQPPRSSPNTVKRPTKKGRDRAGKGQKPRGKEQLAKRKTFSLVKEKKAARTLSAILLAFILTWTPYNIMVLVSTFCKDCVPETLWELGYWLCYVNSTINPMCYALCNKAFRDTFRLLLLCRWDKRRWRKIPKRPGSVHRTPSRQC
M1 ag = human M1 muscarinic receptor agonists, primary screen, Fluo-8 calcium fluorescence, CHO-K1 cells, HTS; Muscarinic acetylcholine receptor M1 (Homo sapiens), P11229; CHO-K1 hM1, agonist mode; 0% DMSO, 100% acetylcholine EC100; activation, % at 3 µM; 360,000 compounds, 0.33% hits;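 active = activation above the run's mean compound activation plus 3 SD, cut at about 16% in these data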;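 also: peak over basal fluorescence ratio within a 140 s kinetic read after compound addition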
CHO-K1 Ca PAM = nonselective calcium activators in parental CHO-K1 cells, primary screen, counter-screen for M1 PAM project, cell-based, Fluo-8 calcium fluorescence, full deck, 1536-well | activation, % at 3 µM | ATP EC20; 0% at ATP EC20, 100% at ATP max | AID 602247, 2012 | 360,000 compounds, 0.02% hits;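 active = activation above the run cutoff, the mean activation of all test compounds plus 3 SD, cut at about 40% in these data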;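 also: peak over basal fluorescence ratio in a 140 s read after ATP addition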
CHRM1 PAM = human M1 muscarinic receptor positive allosteric modulators, primary screen, CHO-K1 cells, Fluo-8 calcium fluorescence, 1536-well; AID 588819, 2011; 360,000 compounds, 0.088% hits; Muscarinic acetylcholine receptor M1 (Homo sapiens), P11229; activation, % at 3 µM; CHO-K1 hM1, ACh EC20; 0% = ACh EC20, 100% = maximal ACh; in the data active = activation above about 19%, passing the limit was not always enough
CHO-K1 Ca antag = M1 antagonist counterscreen hit in parental CHO-K1 cells; ATP-induced calcium, Fluo-8 fluorescence; inhibition, % at 3 µM; 360,000 compounds, 0.6% hits; AID 602250;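 active = inhibition above a per-plate cutoff, the plate's mean sample inhibition plus 3 SD, cut at about 24% in these data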;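 also: 0% = DMSO plus EC80 ATP and 100% = DMSO alone without ATP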
Active calls of the source: *; . = no result shown.

SMILES	CHO-K1 Ca ag	CHRM1 antagonist	M1 ag	CHO-K1 Ca PAM	CHRM1 PAM	CHO-K1 Ca antag
CN1CCN(C2=Cc3ccccc3Sc3cc(F)c(Cl)cc32)CC1	0	69*	-3	6	-21	-9
COC(=O)c1cc(S(=O)(=O)N2CCC(c3ccccc3)C2)c[nH]1 (stereo not drawn)	8	-4	3	-4	3	3
CCN1CCN(c2c(Cl)cccc2NC(=O)c2ccc([N+](=O)[O-])o2)CC1	1	43*	-7	22	-22	-13
CCOc1cc(C(=O)N2CCC3(CC2)NCCc2[nH]cnc23)cc(OCC)c1OCC	0	-2	-3	-5	6	-10
OCCN1CCN(CCCN2c3ccccc3CCc3ccccc32)CC1	2	13	-6	21	-19	-13
Cc1cccc(OCC(=O)Nc2ccc(N3CCN(C(=O)c4ccccc4)CC3)cc2)c1C	10	27*	1	-3	-12	4
COc1ccc(C(=O)O)cc1NC(=S)NC(=O)/C=C/c1ccc(C(C)C)cc1	0	4	-2	13	5	2
CC1=C(C(=O)N2CCOCC2)CC(CC(=O)NC2CC2)C(=O)N1Cc1ccc(F)cc1 (stereo not drawn)	1	-24	-2	11	3	-11
COc1ccc(CNc2nc(SCC(=O)NCc3ccco3)nc3ccccc23)cc1	16*	-9	-8	15	-3	-3
COc1ccc(CNC(=O)CSc2nnc(NC(=O)c3ccccc3F)s2)cc1	1	-1	-3	12	10	-20
Cn1c(SCCN2CCCC2)nnc1C1CCN(S(=O)(=O)c2ccc(F)cc2)CC1	1	33*	-12	7	-24	-11
Cc1nnc(SCC(=O)Nc2ccc(S(=O)(=O)N3CCCC3)cc2)n1N	0	54*	-3	1	-21	-2
Cc1ccc(S(=O)(=O)N2CCC(c3nnc(SCCN4CCCC4)n3C)CC2)cc1	1	26*	-11	15	-23	-4
CCOC(=O)N1CCC(NC(=O)C2CCN(Cc3nc(-c4ccc(CC)cc4)oc3C)CC2)CC1	0	-23	-10	12	5	2
CCOC(=O)C1CCCN(CCC(=O)Nc2cc(C)cc(C)c2)C1 (stereo not drawn)	0	5	21*	15	-6	-13
O=C(Nc1cc(Cl)cc(Cl)c1)c1cccc(OC(F)F)c1	1	23	-4	-10	-15	27*
Cc1cccc2cc3c(N)c(C(=O)N4CCc5ccccc54)sc3nc12	33*	30*	11	-1	-11	44*
CCc1[nH]nc(C(=O)N2CCCC(C(=O)c3cccc(C(F)(F)F)c3)C2)c1C (stereo not drawn)	15*	2	1	5	-8	-11
COc1ccc(N2C[C@H](C)[C@@H](CC(=O)Nc3ccc(Br)cc3)C2=O)cc1	4	8	6	-13	-2	25*
O=C(NCC(c1ccco1)N1CCCC1)c1ccc(S(=O)(=O)Nc2ccccc2Cl)cc1 (stereo not drawn)	1	5	-7	3	-9	12
O=C(O)C1(S(=O)(=O)CCC(F)=C(F)F)CC1	1	-2	-7	21	2	-11
CCN(CC)CC#CCOC(c1ccccc1)c1ccccc1	1	94*	-5	24	-23	-15
Cc1ccc(C(=O)CSC2=C(C#N)C(c3ccco3)C3=C(CCCC3=O)N2)cc1 (stereo not drawn)	0	-6	-7	8	1	-7
COc1cc(OC)cc(C(=O)Nc2ccn(C)n2)c1	1	-7	1	3	13	-8
CCOc1ccc(NC(=O)CSc2ncn[nH]2)cc1	1	-6	-4	19	4	-6
SMILES	CHO-K1 Ca ag	CHRM1 antagonist	M1 ag	CHO-K1 Ca PAM	CHRM1 PAM	CHO-K1 Ca antag
CC1CCCCN1C(=O)C1CCCCN1S(=O)(=O)c1cccc([N+](=O)[O-])c1 (stereo not drawn)	-1	10	-4	-5	-4	12
CCN1/C(=C/c2ccc3cc(C)cc(C)c3[n+]2CC)Sc2cc(C)ccc21	21*	55*	18*	-11	-13	40*
O=S1(=O)CC(N2CCCCC2)CN1Cc1cn(Cc2cccc(Cl)c2)nn1 (stereo not drawn)	0	.	.	1	.	-13
CCN1CCCC(Sc2nc3c([nH]2)c(=S)n(C)c(=O)n3C)C1 (stereo not drawn)	16*	-12	-8	5	4	4
COC(=O)c1sc(S(=O)(=O)N2CCN(c3ccccc3F)CC2)c(C(=O)OC)c1C	0	-4	-4	-7	-6	-6
CCOC(=O)c1c(C)nc(C)c(C(=O)OCC)c1-c1ccco1	0	-19	-4	-7	13	-2
CCOC(=O)C1CCCN(C(=O)c2ccc(CS(=O)(=O)c3ccc(C)cc3)o2)C1 (stereo not drawn)	1	30	56*	13	-31	-8
C[C@@H]1CN([C@H](C)CO)C(=O)CCCn2nncc2CO[C@H]1CN(C)S(C)(=O)=O	0	-10	5	-13	11	7
CN(C)C/C=C/C(O)(c1ccccc1)c1ccccc1	1	97*	-7	19	-26	-4
COc1ccc(-n2c(-c3ccc(Cl)cc3)c[n+]3c2CCc2ccccc2-3)cc1	1	18	-13	24	-21	-4
CCN(CC)CCSC(=O)C(c1ccccc1)c1ccccc1	1	101*	-9	21	-26	-5
CC(C)C[C@@H](NC(=O)C1CCC(CNC(=O)[C@@H]2CCCN2C(=O)OC(C)(C)C)CC1)C(=O)O (stereo partly drawn)	0	101*	0	-11	-8	6
CCCC(C)(C)C(=O)N1CCC1(C)C(=O)NS(=O)(=O)c1ccc(Cl)cc1 (stereo not drawn)	0	-1	0	4	10	-9
CCN(CC)CCCNc1nc(N)c([N+](=O)[O-])c(N2CCCCCC2)n1	1	65*	-11	-16	-35	1
O=C(CCc1ccccc1)NC(=S)Nc1ccc2c(c1)C(=O)OC2	16*	-4	-5	3	9	6
CC1CCN(S(=O)(=O)c2cc(C(=O)NC3(C)CCS(=O)(=O)C3)ccc2Br)CC1 (stereo not drawn)	1	-12	-6	15	11	-14
CCOc1nc2cnccc2n(CC(=O)Nc2ccccc2C(=O)OC)c1=O	0	6	-4	-7	-2	-14
Cc1cccc(N2CCN(C(=O)CCC(=O)N3CC(C)Oc4ccc(C)cc43)CC2C)c1 (stereo not drawn)	3	-4	-4	4	-2	6
Cc1cc(C(C)(C)C)ccc1OCCN1CCCC1	1	-21	-4	14	0	-1
COc1ccc(Br)cc1CN(C)C(=O)CNC(=O)c1ccc2ccccc2c1	3	29*	-4	-3	-16	-11
CSc1ccccc1OCc1cc(C(=O)N2CCC(Oc3cccnc3)CC2)no1	12	39*	-1	6	-19	0

High-throughput results deposited in PubChem by The Scripps Research Institute Molecular Screening Center.
